Bioassay records as filed in PubChem.
A selection: hits, their analogues and other compounds. The true share with any hit is near 32%.
PostGolgi ctrl: inhibits growth of the yeast control strain; inhibition, % at 10 µM; 98,000 compounds, 5% hits; efflux-deficient yeast background strain, growth absorbance A615, 16 h; AID 738
CYP2C19 act: activators of human cytochrome P450 2C19; activation factor at 5 µM; 96,000 tested, under 10 active; P33261; recombinant CYP2C19, luciferin-H EGE luminescence; stronger effect = higher value; 0 = fully inhibited enzyme, 1 = untreated enzyme; AID 1025;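 active = activation factor of at least 2 at 5 µM in the primary screen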
PostGolgi yeast: growth inhibition of a yeast mutant, post-Golgi transport screen; 98,000 compounds, 0.9% hits; post-Golgi transport phenotypic cell assay; inhibition, % at 10 µM;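 note: yeast cells grown in 1536-well plates; yeast grown about 18 h at 30C before absorbance read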
CYP2C9 activ: increases human cytochrome P450 2C9 activity. P11712. recombinant CYP2C9, luciferin-H conversion, luminescence; stronger effect = higher value; factor 1 = untreated enzyme, 0 = blocked. activation factor at 5 µM. 96,000 compounds, 1.4% hits. AID 1024;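 active = activation factor of 2 or more for CYP2C9 at a 5 µM dose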
Target sequence (P11712 whole entry, looked up): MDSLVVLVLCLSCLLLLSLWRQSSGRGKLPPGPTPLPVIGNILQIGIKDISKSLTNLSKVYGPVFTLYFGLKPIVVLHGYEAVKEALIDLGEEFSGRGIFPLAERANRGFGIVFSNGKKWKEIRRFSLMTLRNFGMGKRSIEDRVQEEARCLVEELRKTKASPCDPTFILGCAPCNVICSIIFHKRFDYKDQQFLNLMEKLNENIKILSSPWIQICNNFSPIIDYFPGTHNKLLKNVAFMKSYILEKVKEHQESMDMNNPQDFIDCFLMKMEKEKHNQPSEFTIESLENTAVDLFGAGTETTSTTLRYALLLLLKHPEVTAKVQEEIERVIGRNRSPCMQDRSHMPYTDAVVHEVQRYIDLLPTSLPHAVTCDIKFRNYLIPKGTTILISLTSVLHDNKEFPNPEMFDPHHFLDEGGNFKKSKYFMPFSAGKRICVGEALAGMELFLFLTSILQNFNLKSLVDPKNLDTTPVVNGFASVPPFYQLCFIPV
CYP2C19 inhib: blocks human cytochrome P450 2C19 | CYP2C19 Supersomes, luciferin-H EGE luminescence, 30 min | 96,000 compounds, 21% hits | AID 778 | inhibition, % at 5 µM | P33261;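 active = CYP2C19 inhibition above a set limit at 5 µM in the primary screen, cut at about 50% in these data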
CYP2C9 inh: inhibitors of human CYP2C9. AID 777. CYP2C9 Supersomes, luciferin-H conversion, luminescence. 96,000 compounds, 20% hits. inhibition, % at 5 µM;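 active = blocking of liver enzyme CYP2C9 beyond about 50% at 5 µM, limit read from the data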
Of the large screens only hits and unclear results are named; the others gave an inactive call. Cut-off read from the data, not from the text of the source, unless noted: active = inhibition above about 30%; inactive = the rest.

CCOC(=O)N1CCN(C(=O)c2ccc3c(=O)n4c(nc3c2)CCCCC4)CC1	none
COC(=O)c1cn(-c2ccc(Cl)cc2)c(=O)c2ccccc12	CYP2C19 inhib 69, CYP2C9 inh 74
CS(=O)(=O)N1CCc2cc(C(=O)O)ccc21	none
Cc1cc2cc(CNC(=O)NC3CCCCC3)ccc2[nH]1	CYP2C19 inhib 76
O=C(CSC(=S)N1CCOCC1)Nc1nc(-c2ccccc2)c(-c2ccccc2)o1	PostGolgi ctrl 35
Cn1nc(-c2ccc(C(=O)Nc3cccnc3)cc2)c2ccccc2c1=O	CYP2C19 inhib 58.5, CYP2C9 inh 53.3
O=C1CC(N(C(=O)c2ccco2)c2ccc(F)cc2)C(=O)N1c1ccc(F)cc1 (stereo not given)	none
NC(=O)c1oc2ccccc2c1NC(=O)c1ccco1	CYP2C9 activ 3.7
O=C(c1cccc(C(F)(F)F)c1)N1CCN(C2CCCCC2)CC1	none
CCn1c(NC(=O)c2cccs2)nc2ccccc21	none
O=S(=O)(c1ccccc1)n1ccc2ccccc21	CYP2C9 activ 2.4
CCC(=O)Oc1c(S(=O)(=O)c2ccc(C)cc2)c(C)nn1C(C)(C)C	CYP2C19 inhib 69, CYP2C9 inh 52
O=C(NCCN1CCC(Cc2ccccc2)CC1)C1CCCN(S(=O)(=O)c2cnc[nH]2)C1 (stereo not given)	none
CC(C)OC(=O)c1c2nc3ccccc3nc2n2c1[nH]c(=O)c1ccccc12	PostGolgi ctrl 71, PostGolgi yeast 34
CCOC(=O)c1ccc(NC(=O)CN2C(=O)C(=O)N(CC(C)C)C2=O)cc1	none
COc1ccc(OCCCSc2ncccn2)cc1	CYP2C19 inhib 64
O=C(c1cc2sccc2n1Cc1ccccc1)N1CCN(c2nc3ccccc3s2)CC1	PostGolgi ctrl 41.1, CYP2C9 inh 53.4
COc1ccc(CNC(=O)CS(=O)Cc2nc(-c3ccccc3C)oc2C)cc1 (stereo not given)	CYP2C19 inhib 91, CYP2C9 inh 75
O=C(Cn1cnc2ccc(Br)cc2c1=O)c1cccs1	CYP2C19 inhib 78, CYP2C9 inh 52
CC(=O)NC(C)c1ccc(Cl)c(Cl)c1 (stereo not given)	CYP2C19 inhib 75.4
C=CCn1c(SCc2ccc(Cl)cc2)nc2c1c(=O)[nH]c(=O)n2C	none
CCOC(=O)N1CCN(C(=O)c2ccc3c(c2)sc2nc(-c4ccccc4)cn23)CC1	CYP2C9 inh 57.3
CSc1ccc(S(=O)(=O)Nc2c(C)cccc2C)cc1	none
c1ccc(CSc2nncn2-c2ccccn2)cc1	CYP2C19 inhib 88
COc1ccc(-n2c(Cc3cccn3C)nnc2SCC(=O)Nc2ccc(C(C)=O)cc2)cc1	none
CCOC(=O)C1CCN(C(=O)COc2ccc(Cl)cc2Cl)CC1	CYP2C19 inhib 79.9
O=C(NCc1ccco1)C1CC(=O)N(c2ccc(O)cc2)C1 (stereo not given)	CYP2C9 activ 2.5
COC(=O)CC1=NC(=O)CS1	none
CN(C)CCCNc1oc(-c2cccc(Cl)c2)nc1C#N	none
O=C(Nc1ccn(Cc2ccccc2F)n1)c1ccc(COc2cccc(Br)c2)cc1	CYP2C9 inh 88
O=C(Oc1ccc(Cl)c2cccnc12)N1CCOCC1	none
O=C(Nc1ccccc1)c1nnsc1S(=O)c1ccc(Cl)cc1 (stereo not given)	PostGolgi ctrl 102, PostGolgi yeast 105, CYP2C9 inh 64
O=C1c2ccccc2C(=O)N1CCCCSc1nnc2ccccn12	none
Cc1ccc(Cn2nnc3c(=O)[nH]c(C4CCCN(C(=O)Nc5ccc(F)cc5)C4)nc32)cc1 (stereo not given)	none
CCOC(=O)N1CCC(N2C(=O)c3cc(C(=O)NC4CCCCC4)ccc3C2O)CC1 (stereo not given)	none
CC(=O)c1ccc(-n2nncc2C)cc1	none
O=C(CSc1nnc(Cn2c(=O)sc3ccccc32)n1-c1ccccc1)NCc1ccco1	none (no result: CYP2C19 act, CYP2C9 activ, CYP2C19 inhib, CYP2C9 inh)
Clc1ccc(Sc2cc(Cl)c(-c3ccccc3)nn2)cc1	PostGolgi ctrl 58.8, CYP2C19 inhib 55.0, CYP2C9 inh 65.9
COC(=O)c1cccc(NC(=O)CCCOc2cccc(C)c2)c1	CYP2C19 inhib 76.2, CYP2C9 inh 58.0
COc1cc(OC)cc(OCC(O)Cn2ccnc2)c1 (stereo not given)	CYP2C19 inhib 98, CYP2C9 inh 91
CC1CCCC(NC(=O)CCCn2c(=O)[nH]c3cc(Cl)ccc3c2=O)C1C (stereo not given)	none
Cc1ccc(N(CC(=O)N/N=C/c2ccco2)S(=O)(=O)c2ccccc2)cc1	none
CCC(=O)Nc1nc2ccc3nc(C)sc3c2s1	none
Cc1cccc(-n2c(Cc3cc(=O)[nH]c(=O)[nH]3)nnc2SCC(=O)NCC2CCCO2)c1 (stereo not given)	none
Cc1cccc(C)c1OCC(=O)N1CC2(C)CC1CC(C)(C)C2 (stereo not given)	CYP2C19 inhib 61
CCS(=O)(=O)c1ccc2c(c1)N(S(C)(=O)=O)CC(C(=O)NCc1ccccc1OC)O2 (stereo not given)	CYP2C9 inh 62
Cc1ccc(S(=O)(=O)NC(=O)c2cc(C)n(-c3cc(S(=O)(=O)N4CCOCC4)ccc3N3CCCC3)c2C)cc1	none
Cc1ccc(S(=O)(=O)N(CC(=O)Nc2cccc(N(C)S(C)(=O)=O)c2)c2ccc(Cl)c(Cl)c2)cc1	CYP2C19 inhib 80, CYP2C9 inh 100
CSc1nc2ccccc2n1Cc1c(Cl)cccc1Cl	PostGolgi ctrl 34.3, CYP2C19 inhib 51.7, CYP2C9 inh 56.2
Cc1nc2ncnn2c(C)c1CCC(=O)NCc1ccco1	none
CCOc1ccc(NS(=O)(=O)c2ccc(NS(=O)(=O)c3ccccc3)cc2)cc1	CYP2C19 inhib 55, CYP2C9 inh 95
Cc1cccc(NC(=S)NC(NC(=O)c2ccco2)C(Cl)(Cl)Cl)c1 (stereo not given)	CYP2C9 inh 84
Cc1nnc(SCC(=O)Nc2sc3c(c2C#N)CCCC3)[nH]c1=O	CYP2C9 inh 79
N#Cc1ccc(CSc2nnc(-c3cccnc3)n2-c2ccccc2)cc1	none
O=C(Nc1ccc(C(F)(F)F)cc1)C1CC(=O)N(c2ccc3c(c2)OCCO3)C1 (stereo not given)	none
COC(=O)c1nn(-c2ccccc2)c(=O)cc1Oc1ccccc1	none
FC(F)(F)c1cccc(-c2nnc3ccc(C(F)(F)F)cn23)c1	none
COC(=O)c1ccc(NC(=O)CSCC(=O)OCC(=O)c2ccc(Br)cc2)cc1	none
CC(C)NC(=O)CCS(=O)(=O)c1cccc2nonc12	none
Cc1ccc(N=Nc2c(N)n(-c3ccccc3)[nH]c2=O)cc1	none
COC(=O)c1ccc(Cn2nc(C(F)(F)F)cc2C)cc1	CYP2C19 inhib 69
NC(=O)c1ccc(-c2ccc(Br)cc2)o1	CYP2C19 inhib 51
CS(=O)(=O)N1CCN(c2ccccc2NC(=O)c2ccco2)CC1	none
N#C/C(=C\c1cc(Cl)cc(Cl)c1O)C(=O)NC1CCCCC1	none
